Many of the other results were omitted from the sample, so hits are more common in it than they were.
RBX1-CUL1 inh: blocks human RBX1-Cullin-1 di-ubiquitin formation; in vitro K48 di-Ub FRET, acceptor:donor ratio, 45 min; 140,000 tested, 0.6% active; inhibition, % at 10 µM; AID 1347404; in the data active means inhibition above about 25%
Target sequence (P62877 whole entry, looked up): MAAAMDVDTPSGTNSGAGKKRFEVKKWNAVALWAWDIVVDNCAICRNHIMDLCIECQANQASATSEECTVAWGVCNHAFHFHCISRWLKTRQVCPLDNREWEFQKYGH
Target sequence (Q13616 whole entry, looked up): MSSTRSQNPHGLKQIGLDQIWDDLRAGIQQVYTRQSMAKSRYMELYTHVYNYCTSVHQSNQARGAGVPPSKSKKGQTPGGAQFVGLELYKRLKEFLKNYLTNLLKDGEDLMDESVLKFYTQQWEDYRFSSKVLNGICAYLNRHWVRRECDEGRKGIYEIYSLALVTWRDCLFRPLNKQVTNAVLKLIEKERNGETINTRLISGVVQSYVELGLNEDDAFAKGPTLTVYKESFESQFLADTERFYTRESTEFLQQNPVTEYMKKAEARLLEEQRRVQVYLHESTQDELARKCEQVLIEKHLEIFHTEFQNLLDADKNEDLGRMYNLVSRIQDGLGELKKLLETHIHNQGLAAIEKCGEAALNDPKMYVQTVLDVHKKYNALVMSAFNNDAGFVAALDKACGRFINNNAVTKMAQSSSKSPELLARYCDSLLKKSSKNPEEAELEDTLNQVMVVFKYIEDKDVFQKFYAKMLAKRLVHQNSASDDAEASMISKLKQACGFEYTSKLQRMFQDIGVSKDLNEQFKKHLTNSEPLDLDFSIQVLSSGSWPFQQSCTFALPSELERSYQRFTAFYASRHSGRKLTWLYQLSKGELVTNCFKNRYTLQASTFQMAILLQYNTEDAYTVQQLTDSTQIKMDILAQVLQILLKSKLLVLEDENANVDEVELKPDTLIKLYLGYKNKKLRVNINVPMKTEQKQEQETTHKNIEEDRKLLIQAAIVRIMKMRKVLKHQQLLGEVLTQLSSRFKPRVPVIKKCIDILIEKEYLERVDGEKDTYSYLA
Numbers stand for hits; n = inactive.

SMILES	RBX1-CUL1 inh
N#CC1C(=N)Oc2ccc3cc(Br)ccc3c2C1c1ccc(F)cc1 (centres undefined)	n
COc1cccc(C2SCCCS2)c1O	n
Cc1c(-c2ccc(O)c(O)c2)oc2ccccc2c1=O	93
CCCCOc1ccc(/C=C2/C(=O)N(c3cccc(Cl)c3C)N=C2C)cc1OC	n
Cc1cc2c3c(c1)C1C=CCC1C(c1ccc(Br)cc1)N3CC1CC=CC21 (centres undefined)	n
CCCCCCCC(=O)Nc1ccc(N(C)C)cc1	n
CCOC(=O)C1C(=N)Oc2ccc3ccc(O)cc3c2C1c1ccc(C)cc1 (centres undefined)	n
O=C1C(Sc2ncn[nH]2)=CC(=NS(=O)(=O)c2ccc(Cl)cc2)c2ccccc21	90
CCOc1ccc(C(=O)Nc2cc(OC)c(Cl)cc2OC)cc1	n
CC1(C)CC(=O)C2=C(C1)N(c1ccccc1C#N)C(=N)C(C#N)C2c1ccc2c(c1)OCO2 (centres undefined)	n
COc1cc2nc(N(C)C)c(CNCCc3ccccc3Cl)cc2c(OC)c1OC	n
COc1ccc(S(=O)(=O)Nc2cccnc2)cc1C(=O)NC1CCCCC1	n
C=CCN1C(=O)/C(=C/c2cc(C)n(-c3cc(C(=O)OC)ccc3C)c2C)C(=O)NC1=S	n
Cc1ccc(C)c(Cn2nnc(C(=O)NCc3ccccc3)c2N)c1	n
Cn1c2ccccc2c2cc(/C=C/c3nc4ccccc4s3)ccc21	n
O=C1NN(c2ccccc2)C(=O)/C1=C/c1cc(Br)ccc1OCc1c(Cl)cccc1Cl	n
Cc1ccc(N2NC(=O)/C(=C/c3ccc(-c4ccc(S(=O)(=O)Nc5nccs5)cc4)o3)C2=O)cc1Cl	98.6
Cc1ccc(N2C(=O)CSC23C(=O)Nc2ccc(C)cc23)cc1 (centres undefined)	94
COc1ccccc1C1CC(c2c(-c3ccccc3)c3cc(Br)ccc3[nH]c2=O)=NN1C(=O)C12CC3CC(CC(C3)C1)C2 (centres undefined)	n
O=C1NN(c2cccc(Cl)c2)C(=O)/C1=C/c1ccc2c(c1)OCO2	n
Cc1cccc(/C=C2/C(=N)N3N=C(c4ccccc4Cl)SC3=NC2=O)c1	n
CCCCc1nn2c(=O)cc(COC(=O)c3ccccc3NC(=O)c3cccs3)nc2s1	n
C=CCNS(=O)(=O)Cc1ccc(C)cc1	n
CCN(CC)CC(=O)N1CCC(C(=O)Nc2ccc(-c3nc4ccccc4o3)cc2)CC1	n
Cc1cccc(C2=NN3C(=N)/C(=C\c4ccc([N+](=O)[O-])o4)C(=O)N=C3S2)c1	106
SMILES	RBX1-CUL1 inh
CC1=NN(c2ccccc2)C(=O)C1C=Nc1ccccc1-c1nnc(SCc2ccccc2)[nH]c1=O (centres undefined)	37
CC1=NN(c2nc(-c3ccc(Br)cc3)cs2)C(=O)C1N=Nc1ccc(Oc2ccccc2)cc1 (centres undefined)	n
Cn1cnc(S(=O)(=O)N2CCCC(C(=O)Nc3ccc(OC(F)(F)F)cc3)C2)c1 (centres undefined)	n
O=C(CCCSc1nc2sc3c(c2c(=O)[nH]1)CCCC3)NCCCO	n
CC(C(=O)OCC(=O)c1ccc(-c2ccccc2)cc1)N1C(=O)c2c(Cl)c(Cl)c(Cl)c(Cl)c2C1=O (centres undefined)	n
CC1=C(C#N)C(=O)N(CCc2ccccc2)C(=O)/C1=C/c1ccc(-c2ccc(S(N)(=O)=O)cc2)o1	26
COc1ccc(C2C3=C(N=c4s/c(=C/c5c[nH]c6ccccc56)c(=O)n42)c2ccccc2CC3)cc1OC (centres undefined)	n
Fc1ccc(-c2nnc3c(Cl)nc4ccccc4n23)cc1	n
Cc1cc(C)c(SS(=O)c2c(C)cc(C)cc2C)c(C)c1 (centres undefined)	n
Nc1nc(C2OC(CO)C(O)C2O)[nH]c1C(=O)NCc1ccccc1 (centres undefined)	n
C/C(=N\NC(N)=O)c1ccc(N2C(=O)C3CC=C(Cl)CC3C2=O)cc1 (centres undefined)	n
CC(C)c1ccc(-c2cc(C(=O)NNC(=O)Nc3ccc(Cl)c(Cl)c3)c3ccccc3n2)cc1	n
COc1ccc(/C=C2\CCC/C(=C\c3ccc(OC)c(OC)c3)C2=O)cc1OC	n
CCOC(=O)c1cccc(-c2ccc(C(c3c(C)[nH][nH]c3=O)c3c(C)[nH][nH]c3=O)o2)c1	39
CCN(CC)S(=O)(=O)c1cccc(N=Nc2c(O)n(C)c(=O)n(C)c2=O)c1	n
CCCN1C(=O)C(C#N)=C(C)/C(=C\c2ccc(-c3ccccc3)o2)C1=O	n
O=C(O)c1cccc(-c2ccc(/C=c3/sc4n(c3=O)C(c3cccc(F)c3)C3=C(N=4)c4ccccc4CC3)o2)c1 (centres undefined)	72.9
O=C1C(=Cc2ccc(N3CCCCCC3)o2)C(=O)c2ccccc21	n
S=c1[nH]nc(-c2ccccc2)n1-c1ccc(Cl)cc1	n
O=C1NN(c2ccccc2)C(=O)/C1=C/c1cc(Cl)ccc1OCc1ccc(Cl)cc1	41
CC(NC(=O)c1cc([N+](=O)[O-])cc2c1-c1c(cc([N+](=O)[O-])cc1[N+](=O)[O-])C2=C(C#N)C#N)c1ccccc1 (centres undefined)	39
CC(C)c1ccc(/C=C2\SC(=O)N(Cc3ccc(F)cc3)C2=O)cc1	n
CCC(C)NC(=O)c1c2nc3ccccc3nc2n2c1[nH]c(=O)c1ccccc12 (centres undefined)	53.0
Cc1ccc(C(O)C#CC23CC4CC(CC(C4)C2)C3)o1 (centres undefined)	99
O=C1OC(c2ccccc2)=N/C1=C\c1ccc(-c2ccc(C(=O)O)cc2)o1	n
SMILES	RBX1-CUL1 inh
COc1cc(/C=C2\C(=O)NN(c3ccccc3)C2=O)cc(Cl)c1OCCCOc1ccc(C)cc1	92
O=C(CSc1nnc(-c2ccccc2Br)o1)c1cccs1	n
N#CC1C(=N)Oc2n[nH]c(-c3ccc(-c4ccccc4)cc3)c2C1c1ccccc1F (centres undefined)	n
COc1ccc(C2C3=C(N=c4s/c(=C/c5ccc(C(=O)O)cc5)c(=O)n42)c2ccccc2CC3)cc1OC (centres undefined)	92
CCCCNC(=O)CCCN1C(=O)c2ccccc2Sc2ncccc21	n
O=C1NN(c2ccccc2)C(=O)/C1=C/c1ccccc1OCCCOc1ccccc1	n
CCCCOc1ccc2n(n1)c(=O)c(Cc1ccccc1)c([O-])[n+]2-c1ccccc1	n
CC1=Nc2nc(-c3ccc(Cl)cc3)nn2C(c2ccc(O)cc2)C1C(=O)Nc1ccccc1 (centres undefined)	n
Cc1c(/C=N/Nc2ccc([N+](=O)[O-])cc2)c2ccccc2n1C	n
O=C1NC(=O)C(=Cc2cc(Cl)c(OCc3ccc(C(=O)O)cc3)c(Cl)c2)C(=O)N1	n
Cc1ccc(-c2n[nH]c(=S)n2/N=C/C=C/c2ccco2)cc1	n
CCc1c(C)[nH]n(-c2nc3ccccc3s2)c1=O	n
COc1ccc(C2CC(=O)C(C=NCc3ccc(Cl)c(Cl)c3)C(=O)C2)cc1 (centres undefined)	n
COc1cc(CC2=NC(=O)N(Cc3ccc(C)cc3)C2=O)ccc1OCc1cccc(C(=O)O)c1	n
CN(C)c1cc(N/N=C/c2ccc(OCc3ccc(F)cc3)cc2)nc(N(C)C)n1	n
CN(C)P(=O)(Nc1ccc(Cl)cc1)Nc1ccc(Cl)cc1	n
CN1C2CCC1CC(NCC(=O)N1c3ccccc3Sc3ccc(C(F)(F)F)cc31)C2 (centres undefined)	n
COCCNC(=O)c1cnsn1	n
COc1cc(/C=C2\C(=O)NN(c3ccccc3)C2=O)cc(Cl)c1OCc1ccc(Cl)c(Cl)c1	57
CCn1cnnc1CN(C)C(=O)c1cc(-c2cn[nH]c2)nc2cc(F)ccc12	n
O=C1NC(=S)N(c2cccc(Br)c2)C(=O)/C1=C/c1ccc(O)cc1	n
O=C(Nc1ccc(OCCOc2ccccc2)cc1)c1ccco1	n
COCC(=O)N1CCC(Oc2ccccc2C(=O)NCCCn2ccnc2)CC1	n
Cc1ccc(NC(=O)c2sc3nc(-c4ccccc4)cc(-c4ccc(Cl)cc4)c3c2N)cc1	n
O=C1NN(c2ccccc2)C(=O)/C1=C/c1cc(Br)ccc1OCc1ccc(Cl)c(Cl)c1	72.3
O=C(O)c1ccccc1Sc1cc(Cl)nnc1-c1ccccc1	n
Cc1ccc(C(=O)Nc2sc3c(c2C(=O)O)CCCC3)cc1	47.0
O=C(NC(Cc1ccccc1)C(=O)NCCOc1ccc(Cl)cc1)OCc1ccccc1 (centres undefined)	n

Bioassay records from PubChem.
